The record followed here is publication PMC4336329 (PLoS ONE, 2015).

SMILES strings stand for the structures. Out of some 310,000 compounds screened, about 14,000 (4.5%) showed an effect of 50% or more. Effects have a minus sign here. The sample as a whole holds a higher share of strong results than the screen did.
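Note: peak tail current of the secondary pulse compared with the same well before compound.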

In the assay the target is human ether-à-go-go-related gene (hERG) potassium channel (human, UniProt Q12809). As to the kind of experiment: primary screen, population patch clamp on CHO cells stably expressing hERG; higher = less effect of the substance.
Sequence of human ether-à-go-go-related gene (hERG) potassium channel (Q12809 whole entry, looked up): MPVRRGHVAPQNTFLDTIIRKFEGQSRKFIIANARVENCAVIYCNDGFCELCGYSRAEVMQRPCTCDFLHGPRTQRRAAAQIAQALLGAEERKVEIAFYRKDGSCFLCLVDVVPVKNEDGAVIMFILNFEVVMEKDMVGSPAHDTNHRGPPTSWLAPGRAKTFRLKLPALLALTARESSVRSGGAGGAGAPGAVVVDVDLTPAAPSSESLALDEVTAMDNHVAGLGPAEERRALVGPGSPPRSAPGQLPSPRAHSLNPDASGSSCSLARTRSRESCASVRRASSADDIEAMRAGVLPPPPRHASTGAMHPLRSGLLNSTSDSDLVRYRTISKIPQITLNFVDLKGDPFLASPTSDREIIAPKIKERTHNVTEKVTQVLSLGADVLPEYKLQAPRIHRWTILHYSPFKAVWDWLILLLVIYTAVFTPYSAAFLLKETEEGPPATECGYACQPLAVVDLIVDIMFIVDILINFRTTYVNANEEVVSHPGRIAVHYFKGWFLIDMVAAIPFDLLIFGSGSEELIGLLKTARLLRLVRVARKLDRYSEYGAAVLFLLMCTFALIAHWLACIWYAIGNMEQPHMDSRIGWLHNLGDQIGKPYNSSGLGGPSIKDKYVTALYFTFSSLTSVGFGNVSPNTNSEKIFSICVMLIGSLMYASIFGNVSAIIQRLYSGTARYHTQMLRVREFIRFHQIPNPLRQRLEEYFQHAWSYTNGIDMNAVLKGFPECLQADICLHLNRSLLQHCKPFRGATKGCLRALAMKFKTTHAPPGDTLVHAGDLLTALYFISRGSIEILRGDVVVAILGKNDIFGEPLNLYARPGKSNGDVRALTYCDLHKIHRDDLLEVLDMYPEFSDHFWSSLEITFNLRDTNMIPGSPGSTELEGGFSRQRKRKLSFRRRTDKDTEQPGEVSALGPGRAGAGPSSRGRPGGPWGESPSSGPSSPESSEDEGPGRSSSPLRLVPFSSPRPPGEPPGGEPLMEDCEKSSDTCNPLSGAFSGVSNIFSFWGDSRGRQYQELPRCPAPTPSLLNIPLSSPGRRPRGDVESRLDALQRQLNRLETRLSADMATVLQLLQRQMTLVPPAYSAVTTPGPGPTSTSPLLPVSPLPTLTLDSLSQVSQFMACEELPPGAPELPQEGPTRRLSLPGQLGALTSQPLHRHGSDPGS
As to `CN1C(=O)NC(c2ccccc2[N+](=O)[O-])C2=C1CCCC2=O` (stereo not shown), the “hERG current change (%, negative = inhibition) at 10uM” value came to 10.1%. Take `CSc1cccc(CN2CCC(n3nccc3NC(=O)C3CC3)CC2)c1`: the “hERG current change (%, negative = inhibition) at 10uM” value was -51.4%. Regarding `Cc1ccc2cc(C#N)c(N3CCN(C(=O)c4ccccc4)CC3)nc2c1`, the “hERG current change (%, negative = inhibition) at 10uM” value is -67.1%.

As to `Cc1cc(C)c2[nH]c(=O)c(CN(CC3CCCO3)C(=S)NCc3ccco3)cc2c1` (stereo not shown), the “hERG current change (%, negative = inhibition) at 10uM” value was determined as -4.81%.

On to `Cc1cc(C)c(NS(=O)(=O)c2ccc3c(c2)NC(=O)C(C)C(=O)N3)c(C)c1` (stereo not shown), for which the “hERG current change (%, negative = inhibition) at 10uM” value was found to be 2.12%. The same measure for `Cc1cc(Cl)c2oc(C(=O)N3CCN(c4cccc(C)n4)CC3)c(C)c2c1`: 16.3%; for `O=C(CCS(=O)(=O)c1ccc(Br)cc1)NC1CCCC1`: 11.6%; for `CC1Cc2cc(S(=O)(=O)N3CCCC(C(=O)N4CCCCC4)C3)ccc2N1C(=O)C1CC1` (stereo not shown): -4.84%. With `CCOc1ccc2c(c1)c(N=NC(N)=S)c(O)n2C`, the “hERG current change (%, negative = inhibition) at 10uM” value came to 1.21%.

In the case of `Cc1ccc(N(CC(=O)NC2CCCC2)C(=O)CCCC(=O)Nc2ccccn2)cc1C`, the “hERG current change (%, negative = inhibition) at 10uM” value is 2.86%. As for `Cc1cc(NC(=O)c2cc(CC(C)C)on2)n(-c2ccccc2)n1`, the “hERG current change (%, negative = inhibition) at 10uM” value is 9.57%. As to `COc1ccc(/C=C(\NC(=O)c2ccc(C)cc2)C(=O)NCCCn2ccnc2)cc1OC`, the “hERG current change (%, negative = inhibition) at 10uM” value is recorded as 8.48%. The same measure for `COC(=O)c1cc(S(=O)(=O)NCCc2ccc(Cl)cc2)c[nH]1`: -3.4%; for `Cc1ccc2nc(-c3ccc4c(c3)OCCO4)cc(C(=O)O)c2c1`: 4.86%; for `Cc1cc(C)n(-c2nc(C)nc(NCc3ccccc3)n2)n1`: -86.9%. The same measure for `CCOC(=O)c1sc2nc(CSc3ccccc3)nc(NCCN(C)C)c2c1C`: -17.4%; for `Cc1ccc(OC(C)C(=O)Nc2ccccc2C(=O)N2CCN(C)CC2)cc1` (stereo not shown): -5.11%; for `COc1ccc(CNc2nc3nc(C)c(Cl)c(C)n3n2)cc1OC`: -7.54%. On to `COc1ccc(C(=O)C(C)OC(=O)c2nc3nccc(C)n3n2)cc1` (stereo not shown), for which the “hERG current change (%, negative = inhibition) at 10uM” value was 2.98%.

For `O=C(C1CCCN(S(=O)(=O)c2cccs2)C1)N1CCN(C2CCCCC2)CC1` (stereo not shown), the “hERG current change (%, negative = inhibition) at 10uM” value is -24.6%. Turning to `C/C(=N\NC(=O)C1CC1)c1ccc(OC(F)F)cc1`, the “hERG current change (%, negative = inhibition) at 10uM” value is 9.94%. In the case of `COc1ccc(OCC(=O)N2CCN(C(=O)Cc3ccccc3)CC2)cc1`, the “hERG current change (%, negative = inhibition) at 10uM” value was -32.5%. `CCn1cc(C(=O)O)c(=O)c2cnc(N3CCN(C(=S)Nc4ccc(F)cc4)CC3)nc21`: the “hERG current change (%, negative = inhibition) at 10uM” value is on record as 13.3%.

`CC(C)c1ccc(CN(C(=O)c2cc3ccccc3oc2=O)C2CCS(=O)(=O)C2)cc1` (stereo not shown): the “hERG current change (%, negative = inhibition) at 10uM” value is -62%.

In the case of `CCCC(=O)N1CCN(c2ccc(NC(=O)c3ccc(Br)o3)cc2)CC1`, the “hERG current change (%, negative = inhibition) at 10uM” value is listed as -8.1%. As to `CCc1ccc(CN2CCC(C(=O)Nc3cccc(-c4nnc(C)s4)c3)CC2)o1`, the “hERG current change (%, negative = inhibition) at 10uM” value is reported as -33.6%. The same measure for `COCCC(=O)N1CCC(n2nccc2NC(=O)c2ccccc2C)CC1`: 12.6%. As to `ClCCCc1cn(C[C@H]2CC[C@@H]([C@@H]3CC[C@H](Cn4cc(CCCCl)nn4)O3)O2)nn1`, the “hERG current change (%, negative = inhibition) at 10uM” value is -33.6%. As for `COc1ccc(COC(=O)C2CCN(C(=O)c3ccc(Cl)cc3)CC2)cc1F`, the “hERG current change (%, negative = inhibition) at 10uM” value is given as -52.2%. On to `O=C(NC(Cc1ccccc1)C(=O)O)/C(=C/c1ccc([N+](=O)[O-])cc1)NC(=O)c1ccco1` (stereo not shown), for which the “hERG current change (%, negative = inhibition) at 10uM” value is listed as 12.6%.

As for `Cc1ccc(C)c(NC(=O)Cc2nc(CCl)cs2)c1`, the “hERG current change (%, negative = inhibition) at 10uM” value was -14.1%.

On to `CCOc1ccc(-n2c(SCC(=O)OC)nc3sc4c(c3c2=O)CCN(C)C4)cc1`, for which the “hERG current change (%, negative = inhibition) at 10uM” value was -0.924%.

With `CCOCCCN(C)C1CCN(C(=O)c2oc3ccccc3c2NC(=O)c2cccc([N+](=O)[O-])c2)CC1`, the “hERG current change (%, negative = inhibition) at 10uM” value is given as -79.7%. `Cc1cncn1CCc1nc2c3ccccc3nc(SCC(=O)Nc3cccc(Cl)c3)n2n1`: the “hERG current change (%, negative = inhibition) at 10uM” value was -78.4%. The same measure for `COCCNC(=S)N/N=C(\C)c1ccc(C)c([N+](=O)[O-])c1`: -26.6%; for `O=C(C1CC1)N1CCCN(C(=O)C2CC2)CC1`: 16.3%; for `Cc1cc(Cl)ccc1OCC(=O)N1CCN(C)CC1`: -12.5%. The same measure for `CCCOc1ccc(-c2nc(=S)[nH][nH]2)cc1`: 20.1%; for `CCOc1cc(CNCCc2ccc(S(N)(=O)=O)cc2)ccc1OCc1ccccc1.Cl`: -55.9%; for `CCOC(=O)C1CCCN(CCC(=O)Nc2ccc(C)cc2)C1.Cl` (stereo not shown): -30.4%. On to `CN(CC1CCCN(CCc2ccc(Cl)cc2)C1)C(=O)C(=O)c1ccco1` (stereo not shown), for which the “hERG current change (%, negative = inhibition) at 10uM” value is -74.5%. Take `COc1ccc(N2CC(C(=O)Nc3nc4ccccc4s3)CC2=O)cc1` (stereo not shown): the “hERG current change (%, negative = inhibition) at 10uM” value was -48.9%. Regarding `CCCCn1nnnc1SCC(=O)N(CC)CC`, the “hERG current change (%, negative = inhibition) at 10uM” value was found to be 10.4%.
